The text below walks through data of PubChem BioAssay AID504397 (Broad Institute, 2011).

Potency and affinity values are given separately. A number with no mark means an inactive call. The rule behind the calls is not given here.

The nature of the experiment: mammalian cell cytotoxicity, dose response, cytotoxicity control, plate reader, cherry-pick samples (AID 504397). Conditions: plate reader viability; series mostly up to 35 µM; activity change, negative = toxicity: at the top concentration.
Consider `O=C(Nc1sc2c(c1C(=O)c1ccc(Cl)cc1)CCCC2)c1cccnc1`, for which the “activity change, negative = toxicity” value was 2.35%.

For the compound `CC(C)c1c(C(=O)N/N=C/c2cccc3ccccc23)nnn1-c1nonc1N`, the “activity change, negative = toxicity” value was -7.38%.

Consider `COC(=O)C1CCCN1S(=O)(=O)c1ccc2ccccc2c1` (stereo unspecified), for which the “activity change, negative = toxicity” value was -12%.

With `Cc1csc2nc(=O)c3ccccc3n12`, the “activity change, negative = toxicity” value was 4.49%.

As for `CN1C(=O)/C(=C/c2cccc(Cl)c2)Sc2ccc(C(=O)N3CCOCC3)cc21`, the “activity change, negative = toxicity” value was -6.29%.

With `CCCOc1ccc(-c2c(C(=O)N/N=C/c3cccs3)nnn2-c2nonc2N)cc1`, the “activity change, negative = toxicity” value was 2.41%.

Consider `CCn1cc(/C=C(\NC(=O)c2ccccc2)C(=O)N2CCOCC2)c2ccccc21`, for which the “activity change, negative = toxicity” value is -5.48%.

Take `N/C(Cc1ccc([N+](=O)[O-])cc1)=N\OC(=O)c1ccc2ccccc2c1`: the “activity change, negative = toxicity” value was 0.157%.

As to `CS(=O)(=O)Nc1ccccc1C(=O)NC1CC2CCC1C2` (stereo unspecified), the “activity change, negative = toxicity” value was -0.112%.

For `CC1CCN(Cc2c(C(=O)N/N=C/c3cccc(C(F)(F)F)c3)nnn2-c2nonc2N)CC1`, the “activity change, negative = toxicity” value is -2.09%.

Turning to `CCCCNC(=S)N=Nc1c(O)n(Cc2ccccc2)c2ccccc12`, the “activity change, negative = toxicity” value was -12%.

`CCOc1cc(S(=O)(=O)N(Cc2ccccc2)Cc2ccccc2)c(OCC)cc1-n1cnnn1`: the “activity change, negative = toxicity” value was 1.55%.

For the compound `Cc1ccc(C(=O)c2c3ccc(C(F)(F)F)cc3nn2CCC(N)=O)cc1`, the “activity change, negative = toxicity” value is 1.73%.

In the case of `Nc1nonc1-n1nnc(C(=O)N/N=C/c2cccc(Cl)c2)c1CSc1ccc(Cl)cc1`, the “activity change, negative = toxicity” value was 6.15%.

For the compound `COc1cccc(-c2c(C(=O)N/N=C/c3sccc3C)nnn2-c2nonc2N)c1`, the “activity change, negative = toxicity” value was 0.939%.

In the case of `CCCCCCCCCCOC(=O)Cn1c(COc2ccccc2C)[n+](C)c2ccccc21`, the “activity change, negative = toxicity” value is -7.84%.

As for `CC1(c2ccc(OCC#N)cc2)C=C(c2ccc(OCC#N)cc2)n2nc(C(F)(F)F)nc2N1` (stereo unspecified), the “activity change, negative = toxicity” value is -5.82%.

Take `CC(=O)c1ccc(-c2ccc(C(=O)N3CCC(C(N)=O)CC3)o2)cc1`: the “activity change, negative = toxicity” value was 0.173%.

Regarding `CN(C)CCN(C(=O)c1ccc2ccccc2c1)c1nc2ccc(Br)cc2s1`, the “activity change, negative = toxicity” value is -8.5%.

In the case of `CN(C(=O)COC(=O)c1cn(-c2ccccc2)nc1-c1ccccc1)C1CCS(=O)(=O)C1` (stereo unspecified), the “activity change, negative = toxicity” value was 4.38%.

Consider `O=C(Nc1ccc(Cl)c([N+](=O)[O-])c1)C(Sc1ccccc1)c1ccccc1` (stereo unspecified), for which the “activity change, negative = toxicity” value was -3.51%.

Consider `CCn1nnnc1SCC(=O)Nc1nc(C)c(C)s1`, for which the “activity change, negative = toxicity” value is 0.695%.

Turning to `Cc1ccc(NC(=O)CCc2ccc(S(=O)(=O)NC3CCCCC3)cc2)cc1`, the “activity change, negative = toxicity” value was -8.11%.

As to `COc1ccc(-n2nc(C(=O)NCC(=O)N3CCC(C)CC3)c3ccccc3c2=O)cc1`, the “activity change, negative = toxicity” value was -6.13%.

As to `O=C(c1cnc2n(c1=O)CCS2)N1CCN(C(c2ccccc2)c2ccc(Cl)cc2)CC1` (stereo unspecified), the “activity change, negative = toxicity” value was 0.116%.

`COc1ccc(C2Nc3ccccc3C(=O)N2Cc2ccccc2)cc1COc1ccccn1` (stereo unspecified): the “activity change, negative = toxicity” value was -2.85%.

`CCn1cc(/C=C(\NC(=O)c2ccccc2F)C(=O)N2CCCC2)c2ccccc21`: the “activity change, negative = toxicity” value was -7.83%.

`Cc1ccccc1NS(=O)(=O)c1ccc(C(=O)NCC(c2ccccc2)N(C)C)cc1` (stereo unspecified): the “activity change, negative = toxicity” value is 0.606%.

Take `O=c1c(-c2ccccc2)c(O)c2ccccc2n1-c1ccccc1`: the “activity change, negative = toxicity” value is 10.6%.

Consider `Nc1nnnn1/N=C/c1ccccc1OCc1ccc(Cl)cc1Cl`, for which the “activity change, negative = toxicity” value is -5.67%.

For the compound `CCn1cc(/C=C(\NC(=O)c2ccccc2F)C(=O)N2CCOCC2)c2ccccc21`, the “activity change, negative = toxicity” value was -7.28%.
